D2 ag-1: HTS Assay for Allosteric Agonists of the Human D2 Dopamine Receptor: Primary Screen for Agonists; HEK293 T-REx D2 cells, calcium flux agonist mode; activation, % at 2 µM; hit rate 0.53% among 340,000;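 active means activation over 3 SD above normal in the single-dose calcium agonist read, cut at about 30% in these data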; further: 0% is about no effect
Target sequence (P14416 whole entry, looked up): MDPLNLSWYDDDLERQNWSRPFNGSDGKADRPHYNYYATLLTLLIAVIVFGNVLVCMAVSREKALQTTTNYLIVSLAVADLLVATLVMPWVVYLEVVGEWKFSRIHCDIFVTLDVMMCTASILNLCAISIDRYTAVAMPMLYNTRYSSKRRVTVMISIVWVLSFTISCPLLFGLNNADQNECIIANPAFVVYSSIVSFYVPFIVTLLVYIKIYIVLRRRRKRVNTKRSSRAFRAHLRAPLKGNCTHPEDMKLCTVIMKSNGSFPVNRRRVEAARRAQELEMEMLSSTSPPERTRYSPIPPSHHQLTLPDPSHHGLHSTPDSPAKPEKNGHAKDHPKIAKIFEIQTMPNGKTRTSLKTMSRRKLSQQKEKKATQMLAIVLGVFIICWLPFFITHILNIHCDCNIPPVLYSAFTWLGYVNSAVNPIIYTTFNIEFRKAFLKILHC
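HEK293 Trex D2 cells, tetracycline-induced, o/n 30 C 5% CO2; no-wash Ca dye, RT 30–90 min; 10-cycle baseline, 23 nl cpd added, kinetic Ca read 180 s; agonist hits = positive Ca response.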
D2 PAM-1: HTS Assay for Positive Allosteric Modulators of the Human D2 Dopamine Receptor: Primary Screen for Potentiators; HEK293 T-REx D2, calcium flux, EC20 dopamine potentiation; potentiation, % at 10 µM; hit rate 0.34% among 340,000; D(2) dopamine receptor (Homo sapiens), P14416;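 active means potentiation over 3 SD above the plate norm, cut at about 30% in these data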; further: 0% is about no effect
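Potentiation of an EC20 dopamine calcium response measured kinetically over 180 s, after a preceding 180 s compound-only read flagging agonists. Cells: inducible Hek293 Trex D2 line, 4000/well, cultured overnight at 30 C before dye loading.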
D2 ag-2: Beta-Arrestin HTS for Positive Allosteric Modulators of the Human D2 Dopamine Receptor: Agonists. DiscoveRx PathHunter D2 beta-arrestin, luminescence, 90 min; 100% = 57 uM dopamine signal. activation, % (no concentration beside the values). hit rate 0.084% among 360,000. AID 624465, 2012; in the data active means activation above about 40%; inconclusive means between about 15% and that limit
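Agonist mode: compounds alone added to overnight-plated D2 PathHunter cells for 90 min at 37 C, with 57 uM final dopamine (EC100) defining full response. Beta-arrestin recruitment detected by chemiluminescent reagent, read after 1 h at ambient temperature.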
D2 antag: HTS Assay for Allosteric Antagonists of the Human D2 Dopamine Receptor: Primary Screen for Antagonists; D(2) dopamine receptor (Homo sapiens), P14416; HEK293 TREx D2 cells, calcium flux, dopamine EC80; inhibition, % at 10 µM; hit rate 2% among 340,000; in the data active means inhibition above about 30%; inactive means below that, where a call was filed; further: 0% is about no effect
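Read-out: kinetic calcium fluorescence (1 cycle/s) in inducible HEK293 T-REx D2 cells after an EC80 dopamine addition that followed 180 s compound preincubation. Loss of the dopamine response indicates antagonism.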
D2 PAM-2: Beta-Arrestin HTS for Positive Allosteric Modulators of the Human D2 Dopamine Receptor: Potentiators | AID 624464, 2012 | D(2) dopamine receptor (Homo sapiens), P14416 | DiscoveRx D2 beta-arrestin cells, luminescence, 90 min; 100% = 57 uM dopamine signal | hit rate 0.23% among 360,000 | potentiation, % (test concentration not listed); in the data active means potentiation above about 50%; inconclusive means mostly about 30% to 49%
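D2 cells co-treated with compound plus 50 nM dopamine (EC20) for 90 min at 37 deg C to detect potentiation. Beta-arrestin recruitment was read as enzyme-fragment luminescence after 1 h at ambient temperature. Full response was set by 57 uM dopamine.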
An asterisk follows results filed as active; ? = inconclusive; / = not tested or not shown. This is a sample that favours compounds with a hit; in the whole collection about 2.4% have one here.

SMILES	D2 ag-1	D2 PAM-1	D2 ag-2	D2 antag	D2 PAM-2
OCCN1CCN(c2ncnc3sc4c(c23)CCCC4)CC1	1	16	7	0	-4
O=C(O)c1cccc(N/N=C/c2sc(N3CCOCC3)nc2-c2ccccc2)c1	-1	8	13	-12	112*
CCc1cc(=O)oc2cc(C)cc(OCC(=O)N3CCC(C(=O)NC(C)C)(c4ccccc4)CC3)c12	1	-13	4	53*	3
COc1ccc2[nH]c(C(=O)NCCc3ccccc3)cc2c1	0	-8	-3	16	0
O=C(COc1ccccc1)OCC(=O)c1ccc(S(=O)(=O)N2CCCCC2)cc1	0	2	-9	31*	-35
Cc1ccc(Cl)cc1NC(=O)CCc1c(C)nc2c3cccnc3nn2c1C	0	2	/	/	/
CCN1C(=S)SC(=O)C1=C1C=C(C)N(Cc2ccco2)C(C)=C1	/	8	-5	/	-15
O=C(c1cc(COc2c(F)cccc2F)on1)N1CCC(c2ccccc2Cl)C1 (stereo not drawn)	0	32*	-2	-1	-14
c1ccc(N2CCN(Cc3nc4ccccc4[nH]3)CC2)nc1	15	-21	5	-10	-3
NC(=O)c1ccsc1NC(=O)C1CCCN1S(=O)(=O)c1ccc(Cl)cc1 (stereo not drawn)	0	-3	-5	6	-4
COc1cccc(NC(=O)Cn2c(CCC(=O)O)ccc2-c2ccccc2)c1	1	34*	-4	4	-6
CS(=O)(=O)c1ccc2nc(NC(=O)CN3CCN(Cc4ccccc4)CC3)sc2c1	0	-3	-1	45*	-15
CCn1c(=O)cc(SCC(=O)NCCCN2CCC(C)CC2)c2ccccc21	0	-18	1	-1	-8
COc1ccc(-c2c(C)[nH]n3c(=O)c(Cc4ccccc4)c(C)nc23)cc1OC	-1	-29	0	35*	-18
CC(=O)Oc1c(Br)cc(N(C(C)=O)S(=O)(=O)c2ccccc2)c2ccccc12	-3	11	?	33*	-1
O=C(CNC(=O)C12CC3CC(CC(C3)C1)C2)N/N=C\c1ccco1	0	-6	0	1	80*
O=[N+]([O-])c1cc(-c2ccc(/C=N/c3nc4ccccn4c3-c3ccco3)o2)ccc1Cl	0	4	8	10	70*
COc1ccc(NC(=O)c2ccccc2N(Cc2ccccc2)S(C)(=O)=O)cc1	3	-8	-4	0	-11
CC(=O)Nc1ccc(NC(=O)C2CCN(S(=O)(=O)c3cccc4nonc34)CC2)cc1	0	21	2	10	-1
O=C(c1cc(-c2ccc(Cl)cc2Cl)on1)N1CCN(C(=O)c2ccco2)CC1	1	49*	-1	-1	-7
COCCNC(=S)N(CCc1c(C)[nH]c2ccc(F)cc12)Cc1cccs1	2	-1	-1	30*	-12
CCOc1ccccc1/C=N/NC(=O)C[n+]1ccccc1	-1	-16	-5	33*	-19
Cc1cccc(N2CCN(C(=O)c3cccn3-c3nnc(N4CCCCC4)s3)CC2)c1C	0	0	/	/	/
CCCOc1ccc(C2CC(=O)Nc3c2c(=O)n(C)c(=O)n3C)cc1OC (stereo not drawn)	-1	5	/	/	/
OCc1ccccc1CN1CCCCCC1	/	/	-6	/	-3
SMILES	D2 ag-1	D2 PAM-1	D2 ag-2	D2 antag	D2 PAM-2
COc1ccc(NC(=O)CN(c2ccc(C)cc2)S(=O)(=O)c2cccc3nonc23)cc1OC	0	19	/	/	/
Cc1cccc(SC2CCN(Cc3nc(CC4CC4)no3)CC2)c1	1	2	3	-15	5
CC1=C(CC(=O)c2ccc(Cl)cc2)C(=O)c2ccccc2C1=O	/	/	9	/	55*
Cc1ccc(C(=O)O/N=C/c2c(N3CCOCC3)n(C)c3ccccc23)cc1	0	-8	?	-7	85*
O=S1(=O)CCOC[C@H](CC2CCCCC2)N1Cc1cccc(Cl)c1	0	9	-1	-15	-5
O=C(Cc1noc2ccccc12)NNC(=S)Nc1ccc(Cl)cc1	0	18	-9	48*	-12
COc1cccc(NC(=O)c2c(-c3ccc(C)cc3)nnc3ccccc23)c1	0	-4	/	/	/
Cc1c(C)n(Cc2ccc(F)cc2)c2ccc(C(=O)N3CCN(c4ccc(F)cc4)CC3)cc12	/	-3	/	/	/
O=[N+]([O-])c1nn(-c2ccc3c(c2)OCCO3)n(O)c1=NC1CCCC1	1	9	8	-1	75*
Cn1c(=O)c2sccc2n2c(CCCC(=O)NCc3cccnc3)nnc12	0	12	-5	7	-5
CCC(C(=O)OCC(=O)Nc1c(C)nn(-c2ccccc2)c1C)c1ccccc1 (stereo not drawn)	0	3	0	18	4
O=C(O)c1cc2c(cc1NC(=O)C1CCCC1)OCCO2	1	-15	-6	33*	-8
Cc1cc(C)n2nc(/C(C#N)=C/c3ccccn3)c(C#N)c2n1	3	9	-4	3	-8
O=C(Nc1cccnc1N1CCOCC1)c1cc2ccccc2oc1=O	2	-4	2	-10	13
O=C(NCCc1nc2ccccc2[nH]1)c1cc([N+](=O)[O-])cc([N+](=O)[O-])c1	-1	7	14	-10	59*
O=C1OC2(c3ccccc31)c1cc(I)c(O)c(I)c1Oc1c2cc(I)c(O)c1I	105*	-17	/	53*	/
COc1ccc(S(N)(=O)=O)cc1C(=O)OCC(=O)N1CC(=O)Nc2ccccc21	/	/	-1	/	-52
COc1cc(NC(C)=O)c2ncccc2c1NC(C)=O	1	13	-6	37*	-4
CCN(CC)S(=O)(=O)c1cccc(NC(=O)COC(=O)C2COc3ccccc3O2)c1 (stereo not drawn)	-1	-9	1	13	-12
CCn1c(CN2CCOCC2)nc2cc(NC(=O)c3ccc([N+](=O)[O-])cc3)ccc21	18	3	/	/	/
C[C@H]1CN([C@@H](C)CO)S(=O)(=O)c2ccc(Br)cc2O[C@H]1CN(C)C(=O)Cc1ccncc1	/	/	-5	/	-8
O=[N+]([O-])c1ccc(N2CCN(Cc3ccc([N+](=O)[O-])o3)CC2)cc1	1	-8	11	19	6
COc1ccc(COc2ccsc2C(=O)Nc2ccc(Cl)cc2)cc1	1	16	-1	40*	-10
CC1CCN(Cc2c(C(=O)N/N=C/c3cccc(Cl)c3)nnn2-c2nonc2N)CC1	0	38*	1	-8	-13
CCCn1cc(S(=O)(=O)c2ccccc2)c(=O)c2cc(OC)c(OC)cc21	0	39*	-3	1	-7
O=C(CCCCCN1C(=O)c2ccccc2C1=O)Nc1ccc(F)cc1	0	-8	1	34*	-20

Assay outcomes (PubChem BioAssay)
